Results reported in PubChem BioAssay (NCATS).
“And” between values parts separate entries of the source, which are not always exact repeats. Equal values may be shown once. Inconclusive results are not listed. A number with no mark means an inactive call. The source made the active and inactive calls. Calls follow the shape of the dose curve; as a rule, active = well fitted cell-killing curve with a large enough effect; inconclusive = small, poorly fitted or top-dose-only effect, or effect the other way; inactive = flat fitted curve, though single readings scatter.

Experiment: qHTS assay for cell viability of HEK293 cells (AID 743288); also: nearly all actives have a fitted effect of over 50% in size
Settings: ATP luminescence (CellTiter-Glo), 18 h; max response: active compounds read low
From the text: National Center for Advancing Translational Sciences [NCATS]
NIH Chemical Genomics Center [NCGC]
U.S. Environmental Protection Agency [EPA]
National Institutes of Environmental Health Sciences [NIEHS]
National Toxicology Program [NTP]
U.S. Food and Drug Administration [FDA]
The CellTiter-Glo Luminescent Cell Viability Assay (Promega, Madison, WI) is a homogeneous method to determine the number of viable cells in culture based on quantitation of the ATP present, which signals the presence of metabolically active cells. This cell viability assay was used to screen environmental chemicals in the Hek293 cell line.
Tox21 Assay Protocol Summary:
Cell viability after compound treatment was measured using a luciferase-coupled ATP quantitation assay (CellTiter-Glo viability assay, Promega, Madison, WI) in parental HEK293 cells. Total intracellular ATP content corresponds to the number of metabolically competent cells after compound treatment. The cells were dispensed at 2,000 cells/5 uL/well in 1,536-well white/solid bottom assay plates using a Flying Reagent Dispenser (Aurora Discovery, San Diego, CA). The cells were incubated a minimum of 5 h at 37 C, followed by the addition of 23 nL of compounds dissolved in DMSO, positive controls or DMSO only using a pintool work station (Kalypsys, San Diego, CA). The assay plates were incubated for 18 h at 37 C, followed by the addition of 5 uL/well of CellTiter-Glo reagent. After 30 min incubation at room temperature, the luminescence intensity of the plates was measured using a ViewLux plate reader (PerkinElmer, Shelton, CT).
% is scaled to controls: 0 for no effect and ±100 for the full control effect; potency is read from the fitted curve at half-maximal effect.

SMILES	max response	Potency
CCC1(c2ccccc2)C(=O)NCNC1=O	-2.05% and -6.21%	
Cn1c(=O)c2[nH]cnc2n(C)c1=O	2.06%	
COc1cc2c(c(OC)c1OC)-c1ccc(OC)c(=O)cc1[C@@H](NC(C)=O)CC2	-13.3% and -14.4% and -4%	
N[C@@H](Cc1c[nH]c2ccc(O)cc12)C(=O)O	3.87%	
NS(=O)(=O)c1cc2c(cc1Cl)NCNS2(=O)=O	-3.61% and 2.79%	
CC(C)NCC(O)c1ccc(O)c(O)c1 (stereo not drawn)	0.858% and -11.4%	
CC(COc1ccccc1)N(CCCl)Cc1ccccc1 (stereo not drawn)		35.5 µM (active)
CC(C)Cc1ccc(C(C)C(=O)O)cc1 (stereo not drawn)	-10%	
NCCS(=O)(=O)O	10.5%	
Nc1c2c(nc3ccccc13)CCCC2	-20.1%	
C[C@](N)(Cc1ccc(O)c(O)c1)C(=O)O	-5.13%	
COc1ccc2[nH]cc(CCNC(C)=O)c2c1	-9.99% and -9.18% and -3.1%	
O=c1[nH]cc(F)c(=O)[nH]1	-0.211%	
Cn1cnc2c1c(=O)[nH]c(=O)n2C	-4%	
Cc1ccc(-c2cc(C(F)(F)F)nn2-c2ccc(S(N)(=O)=O)cc2)cc1	-4.48%	
CC(C)(Oc1ccc(C2CC2(Cl)Cl)cc1)C(=O)O (stereo not drawn)	-8.57%	
Cc1cn([C@H]2C[C@H](N=[N+]=[N-])[C@@H](CO)O2)c(=O)[nH]c1=O	-21.7%	
O=C(Nc1ccc([N+](=O)[O-])cc1Cl)c1cc(Cl)ccc1O		7.08 µM (active)
COc1ccc(CCN(C)CCCC(C#N)(c2ccc(OC)c(OC)c2)C(C)C)cc1OC (stereo not drawn)	0.749%	
CN(C)CCOC(c1ccccc1)c1ccccc1	-15%	
Cc1cn([C@H]2C=C[C@@H](CO)O2)c(=O)[nH]c1=O	-5.34% and -4.2% and -3.76%	
CCOC(=O)C(C)(C)Oc1ccc(Cl)cc1	-5.02%	
O=c1c(-c2ccc(O)cc2)coc2cc(O)cc(O)c12	-13% and -14.1%	
COc1ccc2c(c1)c(CC(=O)O)c(C)n2C(=O)c1ccc(Cl)cc1	11.9% and -6.39%	
O=C(CCCN1CCC(O)(c2ccc(Cl)cc2)CC1)c1ccc(F)cc1	-20.6%	
Cn1c(=O)c2c(ncn2C)n(C)c1=O	0.413% and -8.15%	
CC(C)C(=O)Nc1ccc([N+](=O)[O-])c(C(F)(F)F)c1	-5.73% and -15.5%	
Nc1ccn([C@H]2CC[C@@H](CO)O2)c(=O)n1	3.55% and 2.55%	
